Each structure is given as a SMILES string. The campaign covered roughly 400,000 compounds. About 3,700 (0.93%) were called active. Inconclusive results (about 3%) are left out. The rule behind the calls is not given here. The sample as a whole holds a higher share of actives than the screen did.

The target in the experiment is T1, Vitamin D3 receptor (Homo sapiens) (UniProt P11473).
T1 sequence (whole entry): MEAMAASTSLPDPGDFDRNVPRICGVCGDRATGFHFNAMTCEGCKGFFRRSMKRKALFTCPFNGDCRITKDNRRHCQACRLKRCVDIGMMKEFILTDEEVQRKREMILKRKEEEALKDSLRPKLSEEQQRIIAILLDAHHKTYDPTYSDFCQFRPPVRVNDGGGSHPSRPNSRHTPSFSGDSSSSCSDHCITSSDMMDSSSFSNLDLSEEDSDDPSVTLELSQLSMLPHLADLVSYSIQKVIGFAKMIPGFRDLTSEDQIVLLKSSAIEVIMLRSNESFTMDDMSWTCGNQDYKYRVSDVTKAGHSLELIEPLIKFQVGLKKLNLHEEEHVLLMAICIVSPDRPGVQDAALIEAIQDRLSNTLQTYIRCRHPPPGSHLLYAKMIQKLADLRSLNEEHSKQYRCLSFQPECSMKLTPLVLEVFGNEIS
Description: Inhibitors of the vitamin D receptor (VDR): qHTS. [Related pubchem assays (depositor defined):AID504855]. In kind it is functional. Background: In qHTS, concentration-response curves come from the screen itself.
With `Cl[Te]1(Cl)OCCO1`, the Potency was 3.16 µM (active).

These data come from ChEMBL document CHEMBL1201862, “PubChem BioAssay data set” (2004).
